Calls of active or inactive are those of the source. A call without a number means that no potency is given here. Calls come from the whole dose curve; as a rule, active = well fitted inhibition curve with a large enough effect; inconclusive = small, poorly fitted or top-dose-only effect; inactive = flat fitted curve, though single readings scatter.
Potency is the fitted concentration of half-maximal effect.

This assay has as its target Luciferin 4-monooxygenase (Photinus pyralis) (UniProt P08659). Put plainly: Primary firefly luciferase (FLuc) qHTS assay for identification of artifact compounds. (AID 1845220). Note: nearly all actives have a fitted effect of over 60% in size. The following applies: purified firefly luciferase, luminescence, 5 min; series mostly up to 54.1 µM. The text has this: PI: Alexander Tropsha Ph.D.
UNC Eshelman School of Pharmacy
University of North Carolina, Chapel Hill, North Carolina
Hits from high-throughput screening (HTS) of chemical libraries are often false positives due to their interference with the assay detection technology. In response to this problem, we generated the largest publicly available library of chemical liabilities and developed a free webtool to predict HTS artifacts, both of which are described herein. More specifically, we generated, curated, and integrated HTS datasets for thiol reactivity, redox activity, and luciferase (firefly and nano) activity. Using these curated datasets, we developed and validated several Quantitative Structure-Interference Relationship (QSIR) models to predict nuisance behavior. […] These models were employed for virtual profiling of the National Center for Advancing Translational Science's (NCATS) in-house library, and 256 compounds for each assay were selected for the experimental validation of nuisance behavior. The BA for these external predictions ranged from 58 to 78% for compounds within the applicability domains of the models. […] The models developed in this study, along with aggregation models previously developed by our group (SCAM Detective) were implemented in "Liability Predictor," an online tool which may be used as part of chemical library design or for triaging HTS hits. Both the models and the curated datasets are publicly available at https://liability.mml.unc.edu/.
SEQUENCE No. (e.g., 1, 2, 3, etc.); […] (e.g., Cells, Incubation, Reagent, etc.); VALUE; DESCRIPTION.
1; Reagent; 3 uL; Luciferase substrate mixture.
2; Compounds and control; 16 nL; Kalypsis pin tool (Wako USA) equipped with a 1536-well pin head.
4; Reagent; 1 uL; Luciferase enzyme.
6; Detection; Luminescence, ViewLux microplate reader.
NOTES (numbers refer to Sequence numbers above)
1. 3 uL of luciferase substrate mixture containing D-luciferin and ATP (final concentrations of 10 uM and 10 uM, respectively) in assay buffer (10 mM Mg-acetate, 0.01% Tween-20, 0.05% bovine serum albumin, 50 mM Tris acetate, pH 7.6) was dispensed into all wells of a 1536-well assay plate (solid-bottom white plate; Greiner Bio One, Monroe, NC).
2. A Wako Pin-tool (Wako Automation, Richmond, VA) was used to transfer 16 nL of compounds (consisting of 7-plates in qHTS format, final concentration range 18.3 nM to 114 uM) or control PTC124 (final concentration range 1.22 nM to 40 uM).
3. 15 min. incubation at room temperature protected from light.
4. 1 uL of luciferase enzyme (final concentration 10 nM, Photinus pyralis luciferase) or buffer was dispensed for a final assay volume of 4 uL.
5. Plates were centrifuged (121xg, 15 seconds) and incubated for 5 minutes.
6. Samples were read for luminescence on a ViewLux CCD imager (PerkinElmer). Data were normalized to no-enzyme (0% activity) and no-inhibitor (DMSO; 100%) controls and the resulting percent inhibition data were fitted to a 4-parameter Hill equation using NCATS in-house software.
(qHTS replaces the single test concentration by a dilution series.)
As for `Nc1cccc(CNC(=O)c2ccc(Oc3ccc(OCc4cccc(F)c4)cc3)nc2)c1`, the Potency result was “inactive”.

Regarding `C=C1C(=O)O[C@H]2C1CCC(C)=C1C(=O)C=C(C)[C@@]12O` (stereo not given in full), the Potency entry was “inactive”.

Consider `COc1c(C(C)C)c(O)c(O)c2c1C(OC)[C@H]1OC(=O)[C@@]23CCCC(C)(C)[C@H]13` (stereo not given in full), for which the Potency result was “inactive”.

`CCC(CC)(NC(=O)C(C)C)C(=O)N[C@@H](CCCN=C(N)N)C(=O)NC1(C(=O)NC(c2ccc(F)cc2)c2ccc(F)cc2)CCCC1`: the Potency result was “inactive”.

Turning to `C=C1[C@@H](OC(C)=O)CC[C@@]2(C)[C@@H](OC(C)=O)[C@H](OC(C)=O)C3=C(C)C[C@H](OC(=O)C(C)CC)[C@@H]([C@@H](OC(C)=O)[C@H]12)C3(C)C` (stereo not given in full), the Potency result is “inactive”.

On to `COc1ccnc(CS(=O)c2nc3cc(OC(F)F)ccc3[nH]2)c1OC` (stereo not given), for which the Potency entry was “inactive”.

As to `CCCc1ccc(OCC(=O)N(Cc2nc(-c3cccnc3)no2)C(C)C)cc1`, the Potency entry is “inactive”.

Consider `CCCCOC(=O)NS(=O)(=O)c1sc(CC(C)C)cc1-c1ccc(Cn2ccnc2)cc1`, for which the Potency result is “inactive”.

On to `COc1ccc(-c2cc3onc(-c4ccncc4)c3c(=O)n2C)cc1`, for which the Potency was 1900 nM (active).

Turning to `COc1ccc2c(NC(=O)Nc3cccc(C(F)(F)F)n3)ccnc2c1`, the Potency result is “inactive”.

Take `COC(C)(C)CCn1nc(Nc2c(C)cccc2C)c2cnc(Nc3ccc(OCCN4CCCC4)c(F)c3)nc21`: the Potency entry is “inactive”.

As for `O=C(Nc1ccc(-n2nc(C(F)(F)F)cc2C(F)(F)F)cc1)c1ccncc1F`, the Potency result was “inactive”.

`CC(C)c1c(O)ccc2c1CC[C@H]1C(C)(C)CCC[C@]21C`: the Potency result was “inactive”.

Regarding `Cc1noc(C)c1-c1cc(O)cc(C(O)c2ccccc2)c1` (stereo not given), the Potency entry is “inactive”.

`O=S(=O)(NCc1ccccn1)c1ccc(Br)c2ccccc12`: the Potency entry is “inactive”.

For the compound `COC1C=C(C)C(O)(CO)C2(C)CCCC(C)(C)C12` (stereo not given), the Potency entry was “inactive”.

On to `N#Cc1cc(-c2ccnc(Nc3ccc(N4CCOCC4)cc3)n2)ccc1OC1CCOCC1`, for which the Potency result is “inactive”.

On to `Cn1c(CO)c(-c2ccccc2)c2cc([N+](=O)[O-])ccc21`, for which the Potency result was “inactive”.

Consider `COc1cc2nc(N3CCN(C(=O)c4ccco4)C4CCCCC43)nc(N)c2cc1OC` (stereo not given), for which the Potency result is “inactive”.

Regarding `CC(=O)OC1CC(O)(C(C)C)C2C(OC(=O)c3ccc(O)cc3)C=C(C)C(=O)CC12C` (stereo not given), the Potency entry was “inactive”.

Consider `COc1c(C)cc(NC(=O)c2nn(Cc3ccc(F)cc3)c3c2CN(C(=O)c2ccc[nH]2)C[C@]3(C)C(N)=O)cc1C`, for which the activity change, negative = inhibition is 2.65% [at 11.6 µM] (inactive).

For `Cc1cc(C)c(-n2cc(C)c3c(Cl)nc(C)nc32)c(C)c1`, the Potency result is “inactive”.

With `Cc1[nH]c2ccccc2c1CCNC(=O)c1cccs1`, the Potency entry is “inactive”.

Turning to `C=C1/C(=C/C=C2\CCC[C@]3(C)[C@@H]([C@H](C)CC[C@@H](O)C(C)(C)O)CC[C@@H]23)C[C@@H](O)C[C@@H]1O`, the Potency entry was “inactive”.

For the compound `Cn1ncc(Cl)c1-c1cc(C(=O)N[C@H](CN)Cc2ccc(F)c(F)c2)oc1Cl`, the Potency entry is “inactive”.

Regarding `N#Cc1cccc(C(=O)Nc2cc(-c3ccccc3)nn2-c2ccccc2)c1`, the Potency result was “inactive”.

In the case of `CCn1c2ccccc2c2cc(Nc3ccnc(NCCCN4CCOCC4)n3)ccc21`, the Potency result was “inactive”.

`Cc1ccnn1-c1ccc(C(=O)N2CCN(S(=O)(=O)c3ccc(Cl)c(C(F)(F)F)c3)CC2)cc1`: the Potency entry is “inactive”.

For the compound `O=C(Cc1c(F)cccc1F)Nc1cc(OCc2ccc(Cl)cc2)ccn1`, the Potency entry is “inactive”.

Regarding `CC[C@@H](C)Nc1cc(C(=O)NC2CC3CCC(C2)N3c2ccc(C(=O)C3CC3)cn2)c(C)cc1C(N)=O` (stereo not given in full), the Potency entry was “inactive”.

Regarding `CCOC(=O)c1cnc2ccc(-c3cncc(NS(=O)(=O)c4ccccc4)c3)cn12`, the Potency entry was “inactive”.

Consider `Cc1sc2c(c1C)C(c1ccc(Cl)cc1)=N[C@H](CC(=O)NCCCCNC(=O)COc1cccc3c1C(=O)N([C@H]1CCC(=O)NC1=O)C3=O)c1nnc(C)n1-2`, for which the Potency entry is “inactive”.

In the case of `C[C@@H](NC(=O)C(=O)c1c[nH]c2ccc([N+](=O)[O-])cc12)c1ccccc1`, the Potency result is “inactive”.

For `CCc1cnc(N2CCC(c3nc(COc4ccc(-n5cnnn5)cc4)cs3)CC2)nc1`, the Potency result is “inactive”.

Regarding `CCOc1cc(C(C)(C)C)ccc1C1=NC(C)(c2ccc(Cl)cc2)C(C)(c2ccc(Cl)cc2)N1C(=O)N1CCN(CCCS(C)(=O)=O)CC1` (stereo not given), the Potency result is “inactive”.

For `C=C1C(=O)O[C@@H]2C[C@H](C)[C@@H]3CC(=O)C(C)=C3C[C@H]12`, the Potency result is “inactive”.

Consider `COc1ccc([C@H]2Cc3cccc(O)c3C(=O)O2)cc1OC`, for which the Potency entry is “inactive”.

With `Oc1cccc(C2NC(=S)Nc3cccc(F)c32)c1` (stereo not given), the Potency result was “inactive”.

On to `C=C1C(OC2OC(CO)C(O)C(O)C2O)CC2C(C)(C)C(O)CCC2(C)C1CC/C(C)=C\COC(=O)CC(=O)O` (stereo not given), for which the Potency entry was “inactive”.

In the case of `COC(=O)c1ccc2c(c1)nc(NC(=O)c1ccccc1)n2CCCc1ccccc1`, the Potency entry was “inactive”.

The values above are taken from PubChem BioAssay (NCATS).
